Results published in PubChem BioAssay (EPA / NIEHS).
Calls of active or inactive are those of the source. The calls were made as follows: active = hit-call score of the fitted dose curve at least 0.9, where 1 is the maximum; inactive = score below 0.9.

experiment: UKN2_HCS_IMR90_cell_viability: Viability Assessment in the University of Konstanz (UKN) Leist Lab Neural Crest Cell Migration Assay in human induced IMR90 Pluripotent Stem Cells (UKN2) (AID 2284233);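 also: cells exposed to compound for 24 h after a 24 h migration phase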
Procedure: UKN2_HCS_IMR90 is a cell-based, multiplexed-readout assay screening for neural crest cell migration and cell viability that uses IMR90 (neural crest cells differentiated from iPSC), a human embryo cell line, with measurements taken at […] after chemical dosing in a microplate: 96-well plate. UKN2, also known as cMINC, is an assay that uses IMR90 cells (neural crest cells differentiated from iPSC) as a model of neural crest cell migration. 24 hr after cell seeding, cell migration was initiated and proceeded for 24 hr. Then, chemical was applied, and after 24 hr of exposure migration and viability were assessed using high-content imaging of cells stained with calcein-AM and Hoechst H-33342.UKN2_HCS_IMR90_cell_viability is an assay component measured from the UKN2_HCS_IMR90 assay. It is designed to make measurements of enzyme activity, a form of viability reporter, as detected with Fluorescence intensity signals by HCS Fluorescent Imaging.The assay endpoint UKN2_HCS_IMR90_cell_viability was analyzed with bidirectional fitting relative to DMSO as the negative control and baseline of activity. Using a type of viability reporter, gain or loss-of-signal activity can be used to understand viability effects. To generalize the intended target to other relatable targets, this assay endpoint is annotated to the cell cycle intended target family, where the subfamily is viability.
The wells are coated with PLO/laminin/fibronectin. Then, silicone stoppers are placed into the wells of a 96-well plate. Cells are seeded around the stoppers and allowed to attach for 24 hours. Day 0: The silicone stoppers are removed and the medium is replaced with pre-warmed, fresh N2-S medium containing the cytokines EGF and FGF. Cells are allowed to migrate into the cell free area. Day 1: 25 ul of the 5x concentrated toxicants are added to the wells. The cells plus toxicants are incubated for 24 h. Day 2: Cells are stained with calcein-AM and Hoechst (H-33342) for 30 min before imaging with a high content imaging microscope. Quantification of migration and viability is done by high content imaging analysis.

SMILES | outcome | AC50
Cc1[nH]n(C)c(=O)c1C(=O)c1ccc(C(F)(F)F)cc1S(C)(=O)=O | inactive | –
C[C@@H]1CCO[C@H]2Cn3cc(C(=O)NCc4ccc(F)cc4F)c(=O)c(O)c3C(=O)N12 | inactive | –
CC(C)c1nn(C(=O)NC(C)(C)C)c(=O)n1N | inactive | –
CC(=O)N[C@@H](CC(=O)O)C(=O)O | inactive | –
Cc1ccccc1 | inactive | –
O.O=S(=O)([O-])[O-].[Mn+2] | – | 50 µM (active)
C[C@@H]1CC[C@@H](C(C)(C)O)[C@H](O)C1 | inactive | –
CC(C)O | inactive | –
CCCCCC=C(C)C(CC)CCO (stereo not given) | inactive | –
CC(CNC(=S)[S-])NC(=S)[S-].[Zn+2] (stereo not given) | inactive | –
CCCCCC(C)(CC)C(=O)NC (stereo not given) | inactive | –
CCc1ccccc1 | inactive | –
Brc1cc(Br)c(Oc2cc(Br)c(Br)cc2Br)cc1Br | inactive | –
CC(=O)OC/N=[N+](\C)[O-] | inactive | –
BrC1CC(Br)CC(Br)CC(Br)CC(Br)CC(Br)C1 (stereo not given) | inactive | –
